Results filed as inconclusive are left out. Calls of active or inactive are those of the source. Unless noted, calls follow the shape of the dose curve; as a rule, active = well fitted curve in the direction sought with a large enough effect in the repeat runs; inconclusive = weak or mixed curves; inactive = no such curve, though single readings can be large; an effect the other way counts as inactive or inconclusive.

Experimental findings from PubChem BioAssay (Tox21) are described below.

A short description of assay [1]: qHTS assay to test for compound auto fluorescence at 535 nm (green) in HEK293 cells (AID 720680).
The nature of assay [2]: qHTS assay to test for compound auto fluorescence at 460 nm (blue) in HEK293 cell free culture (AID 720681). In short, it runs like this:
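Compounds were added to cell-free DMEM with 10% FBS and fluorescence read directly. The blue channel used 405 nm excitation and 460 nm emission, with triamterene as the reference fluorophore.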

Assay [3] can be described thus: qHTS assay to test for compound auto fluorescence at 535 nm (green) in HEK293 cell free culture (AID 720682). In short, it runs like this:
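DMEM + 10% FBS, cell-free; cpd or DMSO pinned in; Ex485/Em535 read; output as fluorescein-equivalent signal.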
(In general: qHTS replaces the single test concentration by a dilution series.)

The nature of assay [4]: qHTS assay to test for compound auto fluorescence at 590 nm (red) in HEK293 cell free culture (AID 720683). In outline:
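Cell-free wells of DMEM with 10% FBS received compound, and intrinsic fluorescence was read at excitation/emission 540/590 nm. Values expressed as equivalence to Rose Bengal sodium.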

A short description of assay [5]: qHTS assay to test for compound auto fluorescence at 590 nm (red) in HepG2 cell free culture (AID 720684). In short, it runs like this:
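Compound was pinned into wells holding MEM with 10% FBS and no cells, and red fluorescence was read at Ex/Em 540/590 nm. Signal is expressed as auto fluorescence equivalency relative to Rose Bengal sodium.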

Assay [6] can be described thus: qHTS assay to test for compound auto fluorescence at 460 nm (blue) in HepG2 cell free culture (AID 720685). In outline:
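Compound (23 nL) or DMSO pinned into cell-free MEM with 10% FBS; blue fluorescence read at 405/460 nm excitation/emission, expressed as auto-fluorescence equivalency to triamterene.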

A short description of assay [7]: qHTS assay to test for compound auto fluorescence at 535 nm (green) in HepG2 cell free culture (AID 720686).
Assay [8] can be described thus: qHTS assay to test for compound auto fluorescence at 460 nm (blue) in HepG2 cells (AID 720687). In short, it runs like this:
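HepG2 cells in MEM with 10% FBS, attached overnight at 37 C, were exposed to compound or DMSO for 1 hr at 37 C, 5% CO2. Blue fluorescence was read at 405/460 nm, with triamterene as reference fluorophore.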

Assay [9] addresses Glucocorticoid receptor (Homo sapiens) (UniProt P04150). The assay can be described thus: qHTS assay to identify small molecule agonists of the glucocorticoid receptor (GR) signaling pathway (AID 720691; active = well fitted activation curve with a large enough effect in the signal ratio in the repeat runs, not every such curve was filed as active; the % refers to the signal ratio). The settings on record: GR-bla HeLa, beta-lactamase reporter ratio, 18 h; activation: at 62.4 µM (top of the series). In short, it runs like this:
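Beta-lactamase reporter activity, read as fluorescence intensity, was measured in GR-bla HeLa cells exposed to compounds for 18 h at 37 C and then loaded with LiveBLAzer B/G FRET substrate for 2 h at room temperature.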

Assay [10] has the same target. The assay can be described thus: qHTS assay to identify small molecule antagonists of the glucocorticoid receptor (GR) signaling pathway (AID 720692; active = well fitted inhibition curve with a large enough effect in the signal ratio in the repeat runs, not every such curve was filed as active; the % refers to the signal ratio). In outline:
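Fluorescence from cleaved LiveBLAzer B/G FRET substrate reports GRE-driven beta-lactamase in HeLa cells; compounds are tested against 5 nM dexamethasone (final) over 18 h at 37 C, substrate incubation 2 h at room temperature.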

The nature of assay [11]: qHTS assay to identify small molecule antagonists of the glucocorticoid receptor (GR) signaling pathway - cell viability counter screen (AID 720693). Also: nearly all actives have a fitted effect of over 55% in size.
Assay [12] can be described thus: qHTS assay for identifying genotoxic compounds that show differential cytotoxicity against isogenic chicken DT40 cell lines with known DNA damage response pathways - wild type cell line (AID 743012). Also: nearly all actives have a fitted effect of over 60% in size. Also: potency is read from the fitted curve at half-maximal effect. In outline: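 Quantitative HTS on parental DT40 cells: 40 h compound treatment at 37 C/5% CO2, with viability then determined by CellTiter-Glo luminescence. Values serve as the DNA repair-proficient reference for differential cytotoxicity.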

Assay [13] in a line: qHTS assay for identifying genotoxic compounds that show differential cytotoxicity against isogenic chicken DT40 cell lines with known DNA damage response pathways - Rev3 mutant cell line (AID 743014). Also: nearly all actives have a fitted effect of over 55% in size. Also: potency is read from the fitted curve at half-maximal effect.
Assay [14] in a line: qHTS assay for identifying genotoxic compounds that show differential cytotoxicity against isogenic chicken DT40 cell lines with known DNA damage response pathways - Rad54/Ku70 mutant cell line (AID 743015). Also: nearly all actives have a fitted effect of over 60% in size. Also: potency is read from the fitted curve at half-maximal effect.
Assay [15] can be described thus: qHTS assay to identify small molecule antagonists of the androgen receptor (AR) signaling pathway - cell viability counter screen (AID 743033; also: nearly all actives have a fitted effect of over 45% in size).
Assay [16] can be described thus: qHTS assay to identify small molecule antagonists of the androgen receptor (AR) signaling pathway using the MDA cell line - cell viability counter screen (AID 743041; also: nearly all actives have a fitted effect of over 45% in size). In short, it runs like this:
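MDA-kb2 AR-luc cells (MMTV-luciferase, AR/GR responsive) treated with compounds plus R1881 agonist for 16 h at 37C. CellTiter-Fluor added at 15.5 h; fluorescence read after 30 min in the same wells.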

Assay [17] concerns the target Androgen receptor (Homo sapiens) (UniProt P10275). The assay can be described thus: qHTS assay to identify small molecule agonists of the androgen receptor (AR) signaling pathway (AID 743036; active = well fitted activation curve with a large enough effect in the signal ratio in the repeat runs, with a control signal flat, not every such curve was filed as active; the % refers to the signal ratio). In short, it runs like this:
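Screening used 2,000 AR-bla HEK293 cells per well, treated 16 h at 37C with test compounds in DMSO alongside positive and DMSO-only controls; beta-lactamase activity was then read by LiveBLAzer B/G FRET fluorescence after 2 h at room temperature.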

The target is the same in assay [18]. The assay can be described thus: qHTS assay to identify small molecule agonists of the androgen receptor (AR) signaling pathway using the MDA cell line (AID 743040; also: nearly all actives have a fitted effect of over 20% in size). In outline:
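MDA-kb2 breast carcinoma cells carrying MMTV-luciferase (responsive to AR and GR), plated 5 h then treated 16 h with compounds at 37C, 0% CO2. Read-out was ONE-Glo luminescence after 30 min at room temperature.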

For assay [19] the target is unchanged. The assay can be described thus: qHTS assay to identify small molecule antagonists of the androgen receptor (AR) signaling pathway using the MDA cell line (AID 743042; also: nearly all actives have a fitted effect of over 55% in size). In short, it runs like this:
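MDA-kb2 breast carcinoma cells carrying MMTV-luciferase (AR/GR responsive) were co-treated with compounds and the agonist R1881 for 16 h at 37C. Inhibition read as ONE-Glo luminescence; CellTiter-Fluor fluorescence measured in parallel for cytotoxicity.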

The target is the same in assay [20]. The assay can be described thus: qHTS assay to identify small molecule antagonists of the androgen receptor (AR) signaling pathway (AID 743035; active = well fitted inhibition curve with a large enough effect in the signal ratio in the repeat runs, not every such curve was filed as active; the % refers to the signal ratio). In outline: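 Cell line: GeneBLAzer AR-UAS-bla GripTite (HEK293). Stimulus: R1881 added after compound. Exposure: 16 h, 37C, 5% CO2. Readout: LiveBLAzer B/G FRET fluorescence after 2 h at room temperature.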

Glucocorticoid receptor (Homo sapiens), sequence (P04150 whole entry, looked up): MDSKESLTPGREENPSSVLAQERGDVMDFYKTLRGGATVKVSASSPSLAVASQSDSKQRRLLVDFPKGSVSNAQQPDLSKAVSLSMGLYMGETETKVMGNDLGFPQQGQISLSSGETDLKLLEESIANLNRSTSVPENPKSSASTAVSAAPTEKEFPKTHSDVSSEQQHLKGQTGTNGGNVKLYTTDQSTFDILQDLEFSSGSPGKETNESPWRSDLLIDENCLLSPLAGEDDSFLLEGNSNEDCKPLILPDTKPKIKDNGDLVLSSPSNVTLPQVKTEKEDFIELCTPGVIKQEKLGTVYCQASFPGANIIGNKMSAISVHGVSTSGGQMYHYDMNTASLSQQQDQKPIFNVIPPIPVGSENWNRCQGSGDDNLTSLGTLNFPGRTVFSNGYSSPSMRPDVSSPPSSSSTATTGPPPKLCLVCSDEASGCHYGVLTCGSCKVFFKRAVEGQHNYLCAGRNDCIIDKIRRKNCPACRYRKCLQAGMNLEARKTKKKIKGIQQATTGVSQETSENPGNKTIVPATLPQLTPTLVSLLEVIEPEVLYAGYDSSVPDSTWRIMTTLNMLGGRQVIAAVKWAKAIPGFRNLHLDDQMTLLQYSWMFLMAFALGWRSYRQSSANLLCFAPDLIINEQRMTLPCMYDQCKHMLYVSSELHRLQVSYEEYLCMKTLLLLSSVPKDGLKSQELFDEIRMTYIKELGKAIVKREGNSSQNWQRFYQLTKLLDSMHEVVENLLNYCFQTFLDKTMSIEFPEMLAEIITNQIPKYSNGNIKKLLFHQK
Androgen receptor (Homo sapiens), sequence (P10275 whole entry, looked up): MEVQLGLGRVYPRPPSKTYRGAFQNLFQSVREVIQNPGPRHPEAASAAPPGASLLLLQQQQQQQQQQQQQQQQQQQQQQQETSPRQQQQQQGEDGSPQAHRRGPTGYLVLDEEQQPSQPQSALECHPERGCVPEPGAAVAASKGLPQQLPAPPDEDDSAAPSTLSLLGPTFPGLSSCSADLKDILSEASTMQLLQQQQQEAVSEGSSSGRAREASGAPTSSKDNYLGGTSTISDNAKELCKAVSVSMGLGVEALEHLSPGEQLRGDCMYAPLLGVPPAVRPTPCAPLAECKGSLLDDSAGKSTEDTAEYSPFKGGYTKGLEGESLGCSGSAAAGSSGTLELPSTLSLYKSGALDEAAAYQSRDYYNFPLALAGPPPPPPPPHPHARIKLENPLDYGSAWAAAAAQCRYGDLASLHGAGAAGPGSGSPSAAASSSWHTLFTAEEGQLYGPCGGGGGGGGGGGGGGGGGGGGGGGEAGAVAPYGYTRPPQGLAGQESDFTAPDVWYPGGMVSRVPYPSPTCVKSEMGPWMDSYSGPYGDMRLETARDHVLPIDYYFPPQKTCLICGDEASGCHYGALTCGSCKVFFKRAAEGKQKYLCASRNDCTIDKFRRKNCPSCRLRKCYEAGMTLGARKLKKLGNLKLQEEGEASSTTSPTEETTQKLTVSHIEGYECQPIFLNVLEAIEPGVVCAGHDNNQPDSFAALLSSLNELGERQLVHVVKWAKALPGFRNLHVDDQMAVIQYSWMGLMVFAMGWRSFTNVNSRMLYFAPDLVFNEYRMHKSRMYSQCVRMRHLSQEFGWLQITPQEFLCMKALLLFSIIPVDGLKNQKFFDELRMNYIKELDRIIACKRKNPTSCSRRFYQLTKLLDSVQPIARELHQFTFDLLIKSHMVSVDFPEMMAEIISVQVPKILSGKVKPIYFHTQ

As for `CN1CCN(C2=Nc3ccccc3Cc3ccccc32)CC1`, the Potency result in assay [1], in [2], in [3], in assay [4], in [5] and in assay [7] was “inactive” each time. The Potency result in assay [9], in [10], in assay [11], in [15] and in assay [16] was “inactive” each time. In addition, the call in assay [6] and in assay [8] was inactive. Moreover, the Potency in assay [12] is 26.6 µM (active); in [13], 23.7 µM (active); in [14], 29.8 µM (active).
Consider `COC(F)(F)C(Cl)Cl`, for which the Potency entry in assay [1], in [2], in assay [3], in assay [4], in assay [5] and in assay [7] was “inactive” each time. The Potency result in assay [9], in assay [10], in [11], in assay [12], in assay [13] and in [14] was “inactive” in each case. The Potency entry in assay [15], in assay [17], in assay [18], in [16] and in assay [19] was “inactive” each time. For the same molecule, the outcome in assay [6] and in [8] was inactive.
For the molecule `Nc1ccn(C[C@@H](CO)OCP(=O)(O)O)c(=O)n1`, the Potency entry in assay [1], in assay [2], in [3], in assay [4], in assay [5] and in [7] was “inactive” throughout. For the same molecule, the Potency entry in [9], in [10], in assay [11], in assay [12], in assay [13] and in [14] was “inactive” throughout. In addition, the Potency entry in [15], in assay [20], in assay [17], in assay [18], in [16] and in assay [19] was “inactive” in each case. For the same molecule, the result in assay [6] and in [8] was inactive.
On to `CCCCCCCN(CC)CCCC(O)c1ccc(NS(C)(=O)=O)cc1` (stereo not drawn), for which the Potency entry in [1], in assay [2], in [3], in assay [4], in [5] and in assay [7] was “inactive” each time. The Potency result in [9], in assay [10], in [11], in assay [15] and in assay [16] was “inactive” in each case. Also, the result in assay [6] and in assay [8] was inactive. Besides, the Potency in assay [12] is 23.7 µM (active); in [13], 26.6 µM (active); in assay [14] it was 26.6 µM (active).
Consider `CC(CN1c2ccccc2Sc2ccc(S(=O)(=O)N(C)C)cc21)N(C)C` (stereo not drawn), for which the Potency entry in assay [1], in assay [2], in [3], in assay [4], in assay [5] and in assay [7] was “inactive” each time. For the same molecule, the Potency result in [9], in [10], in assay [11], in assay [15], in assay [20] and in assay [17] was “inactive” each time. The Potency result in assay [18], in [16] and in assay [19] was “inactive” in each case. For the same molecule, the call in assay [6] and in assay [8] was inactive. Moreover, the Potency in assay [12] was 11.9 µM (active); in assay [13] it was 26.6 µM (active); in assay [14] it was 18.8 µM (active).
`CC1CCCC1`: the Potency result in assay [1], in [2], in [3], in assay [4], in assay [5] and in assay [7] was “inactive” throughout. The outcome in assay [6] was inactive.
Take `CCOC(=O)[C@@H](N)CS`: the Potency result in assay [1], in assay [2], in assay [3], in [4], in [5] and in assay [7] was “inactive” throughout. The Potency entry in assay [9], in assay [10], in [11], in [12], in [13] and in assay [14] was “inactive” throughout. The Potency result in assay [15] was “inactive”. The call in assay [6] and in [8] was inactive.
